# Data published in PubChem BioAssay (NCATS).
# Records with an inconclusive call do not appear. A number with no mark means an inactive call. The source made the active and inactive calls. Calls follow the shape of the dose curve; as a rule, active = well fitted curve in the direction sought with a large enough effect; inconclusive = small, poorly fitted or top-dose-only effect, or another doubt; inactive = no such curve, though single readings can be large; an effect the other way counts as inactive or inconclusive.
# Test system: not listed separately
# Experiment: Primary qHTS for inhibitors of La Crosse Virus (LACV) - induced cell death in SH-SY5Y cells (AID 1508616); also: potency is read from the fitted curve at half-maximal effect;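 as to activity change: top concentration of the series differs between compounds; 0% = infected DMSO wells and 100% = uninfected DMSO wells; higher means more rescue of cells from virus-induced death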
# Conditions: SH-SY5Y LACV cytopathicity rescue, ATP luminescence, 6 d; series mostly up to 4.29 µM; activity change: at the top concentration
# Method in brief: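 SH-SY5Y cells (6000/well) plated 24 h, then given compounds by pin transfer and LACV at 0.01 MOI for 6 days at 37C. Viability measured by ATPLite luminescence, normalized to infected DMSO and uninfected DMSO.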
Compound,activity change,Potency
COc1ccc2cc3[n+](cc2c1OC)CCc1cc2c(cc1-3)OCO2,-16.1%,
O=c1cc(O)c(Cl)c[nH]1,-3.05%,
COc1ccccc1OCC(O)COC(N)=O (stereo not given),22.7%,
CCN[C@H]1C[C@H](C)S(=O)(=O)c2sc(S(N)(=O)=O)cc21,-0.403%,
CCC(=O)O[C@]1(C(=O)CCl)[C@@H](C)C[C@H]2[C@@H]3CCC4=CC(=O)C=C[C@]4(C)[C@@]3(F)[C@@H](O)C[C@@]21C,49.5%,
COc1cc(NS(=O)(=O)c2ccc(N)cc2)nc(OC)n1,13.8%,
CC(C)OC(=O)OCOP(=O)(CO[C@H](C)Cn1cnc2c(N)ncnc21)OCOC(=O)OC(C)C,-10.9%,
O=P(O)(O)C(O)(Cc1cccnc1)P(=O)(O)O,-2.9%,
CC(C)C[C@H](NC(=O)[C@H](CCc1ccccc1)NC(=O)CN1CCOCC1)C(=O)N[C@@H](Cc1ccccc1)C(=O)N[C@@H](CC(C)C)C(=O)[C@@]1(C)CO1,,355 nM (active)
CNS(=O)(=O)Cc1ccc2[nH]cc(CCN(C)C)c2c1,14.4%,
COc1cnc(NS(=O)(=O)c2ccc(N)cc2)nc1,21.8%,
CC(C)Cn1cnc2c(N)nc3ccccc3c21,-15.9% [at 1.78 µM],
CO[C@@]12[C@H](COC(N)=O)C3=C(C(=O)C(C)=C(N)C3=O)N1C[C@@H]1N[C@@H]12,13.2%,
COc1ccc(-c2ccc3cc(C(=O)O)ccc3c2)cc1C12CC3CC(CC(C3)C1)C2,8.32%,
O=NN(CCCl)C(=O)NC1CCCCC1,2.36%,
CC(=O)[C@H]1CC[C@H]2[C@@H]3CC=C4C[C@@H](O)CC[C@]4(C)[C@H]3CC[C@]12C,8.22%,
N[C@@H](C(=O)N[C@@H]1C(=O)N2C(C(=O)O)=C(Cl)CS[C@H]12)c1ccccc1,-11.4% [at 0.858 µM],
CCCCc1oc2ccc(NS(C)(=O)=O)cc2c1C(=O)c1ccc(OCCCN(CCCC)CCCC)cc1,65.8%,

Compound,activity change,Potency
COc1cccc(N(C)C(=S)Oc2ccc3c(c2)CCCC3)n1,35.6%,
Cc1onc(-c2ccccc2Cl)c1C(=O)N[C@@H]1C(=O)N2[C@@H]1SC(C)(C)[C@@H]2C(=O)O,21%,
Nc1nc(N)nc(-c2cc(Cl)ccc2Cl)n1,-0.23%,
CCn1cc(C(=O)O)c(=O)c2cc(F)c(N3CCNCC3)nc21,13%,
C#CCN[C@@H]1CCc2ccccc21,24.4%,
CCN(C)C(=O)Oc1cccc([C@H](C)N(C)C)c1,52.2%,
Cc1noc(NS(=O)(=O)c2ccc(N)cc2)c1C,26.4%,
CC(=O)Oc1ccccc1C(=O)Nc1ncc([N+](=O)[O-])s1,8.63%,
O=C(N[C@H](CO)[C@H](O)c1ccc([N+](=O)[O-])cc1)C(Cl)Cl,22.3% [at 8.54 µM],
CCOCC(O)COc1ccc(NC(=O)CC[S+](C)C)cc1 (stereo not given),10.3%,
COc1ccc(C(=O)CC(=O)c2ccc(C(C)(C)C)cc2)cc1,4.64%,
O=S(=O)(c1cccc2cnccc12)N1CCCNCC1,-4.01%,
CNNCc1ccc(C(=O)NC(C)C)cc1,-3.18%,
COCCCOc1cc(C[C@@H](C[C@H](N)[C@@H](O)C[C@H](C(=O)NCC(C)(C)C(N)=O)C(C)C)C(C)C)ccc1OC,29.2%,
CCCc1cc(C(N)=S)ccn1,17%,
Cc1cccc(Nc2ccncc2S(=O)(=O)NC(=O)NC(C)C)c1,14.5%,
CNC(=O)c1cc(Oc2ccc(NC(=O)Nc3ccc(Cl)c(C(F)(F)F)c3)cc2)ccn1,35.1%,

# Molecular target: Calcium and integrin-binding protein 1 (Homo sapiens) (UniProt Q99828)
# Experiment: Primary qHTS for Identification of Calcium Integrin Binding Protein 1 (CIB1) Competitor (AID 1508620);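 also: GST tagged CIB1 binding a fluorescein labelled alphaIIb integrin peptide tracer; top concentration of the series differs between compounds; % is scaled to controls: 0 for no effect and ±100 for the full control effect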
# Conditions: CIB1-GST / FITC-alphaIIb peptide fluorescence polarization; series mostly up to 57.7 µM; activity change, negative = inhibition: at the top concentration
# Method in brief: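 Fluorescence polarization competition: GST-tagged CIB1 (1 uM final) preincubated with compound 15 min at room temperature, then FITC-labelled alphaIIb peptide (100 nM final) added. After 15 min at room temperature, polarization read at Ex 480/Em 540.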
# Chain of Calcium and integrin-binding protein 1 (Homo sapiens) (Q99828 whole entry, looked up): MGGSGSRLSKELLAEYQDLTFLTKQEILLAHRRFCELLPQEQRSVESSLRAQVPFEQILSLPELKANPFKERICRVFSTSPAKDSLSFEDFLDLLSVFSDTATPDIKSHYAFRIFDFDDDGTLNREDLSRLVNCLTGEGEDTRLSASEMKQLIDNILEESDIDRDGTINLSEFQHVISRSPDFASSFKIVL
Compound,outcome,"activity change, negative = inhibition [%]"
COc1ccc2cc3[n+](cc2c1OC)CCc1cc2c(cc1-3)OCO2,inactive,
O=c1cc(O)c(Cl)c[nH]1,inactive,
COc1ccccc1OCC(O)COC(N)=O (stereo not given),inactive,
CCN[C@H]1C[C@H](C)S(=O)(=O)c2sc(S(N)(=O)=O)cc21,inactive,
CCC(=O)O[C@]1(C(=O)CCl)[C@@H](C)C[C@H]2[C@@H]3CCC4=CC(=O)C=C[C@]4(C)[C@@]3(F)[C@@H](O)C[C@@]21C,inactive,
COc1cc(NS(=O)(=O)c2ccc(N)cc2)nc(OC)n1,inactive,
CC(C)OC(=O)OCOP(=O)(CO[C@H](C)Cn1cnc2c(N)ncnc21)OCOC(=O)OC(C)C,inactive,
O=P(O)(O)C(O)(Cc1cccnc1)P(=O)(O)O,inactive,
CC(C)C[C@H](NC(=O)[C@H](CCc1ccccc1)NC(=O)CN1CCOCC1)C(=O)N[C@@H](Cc1ccccc1)C(=O)N[C@@H](CC(C)C)C(=O)[C@@]1(C)CO1,inactive,
CNS(=O)(=O)Cc1ccc2[nH]cc(CCN(C)C)c2c1,inactive,
COc1cnc(NS(=O)(=O)c2ccc(N)cc2)nc1,inactive,
CC(C)Cn1cnc2c(N)nc3ccccc3c21,inactive,
CO[C@@]12[C@H](COC(N)=O)C3=C(C(=O)C(C)=C(N)C3=O)N1C[C@@H]1N[C@@H]12,,-6.68
COc1ccc(-c2ccc3cc(C(=O)O)ccc3c2)cc1C12CC3CC(CC(C3)C1)C2,inactive,
O=NN(CCCl)C(=O)NC1CCCCC1,inactive,
CC(=O)[C@H]1CC[C@H]2[C@@H]3CC=C4C[C@@H](O)CC[C@]4(C)[C@H]3CC[C@]12C,inactive,
N[C@@H](C(=O)N[C@@H]1C(=O)N2C(C(=O)O)=C(Cl)CS[C@H]12)c1ccccc1,inactive,
CCCCc1oc2ccc(NS(C)(=O)=O)cc2c1C(=O)c1ccc(OCCCN(CCCC)CCCC)cc1,inactive,

Compound,outcome,"activity change, negative = inhibition [%]"
COc1cccc(N(C)C(=S)Oc2ccc3c(c2)CCCC3)n1,inactive,
Cc1onc(-c2ccccc2Cl)c1C(=O)N[C@@H]1C(=O)N2[C@@H]1SC(C)(C)[C@@H]2C(=O)O,inactive,
CN(C)c1ccc(C(=C2C=CC(=[N+](C)C)C=C2)c2ccc(N(C)C)cc2)cc1,,-11.3
Nc1nc(N)nc(-c2cc(Cl)ccc2Cl)n1,inactive,
CCn1cc(C(=O)O)c(=O)c2cc(F)c(N3CCNCC3)nc21,inactive,
C#CCN[C@@H]1CCc2ccccc21,inactive,
CCN(C)C(=O)Oc1cccc([C@H](C)N(C)C)c1,inactive,
Cc1noc(NS(=O)(=O)c2ccc(N)cc2)c1C,inactive,
CC(=O)Oc1ccccc1C(=O)Nc1ncc([N+](=O)[O-])s1,inactive,
O=C(N[C@H](CO)[C@H](O)c1ccc([N+](=O)[O-])cc1)C(Cl)Cl,inactive,
CCOCC(O)COc1ccc(NC(=O)CC[S+](C)C)cc1 (stereo not given),inactive,
COc1ccc(C(=O)CC(=O)c2ccc(C(C)(C)C)cc2)cc1,inactive,
O=S(=O)(c1cccc2cnccc12)N1CCCNCC1,inactive,
COCCCOc1cc(C[C@@H](C[C@H](N)[C@@H](O)C[C@H](C(=O)NCC(C)(C)C(N)=O)C(C)C)C(C)C)ccc1OC,inactive,
CCCc1cc(C(N)=S)ccn1,inactive,
Cc1cccc(Nc2ccncc2S(=O)(=O)NC(=O)NC(C)C)c1,inactive,
CNC(=O)c1cc(Oc2ccc(NC(=O)Nc3ccc(Cl)c(C(F)(F)F)c3)cc2)ccn1,inactive,
